{"source": "PubChem BioAssay AID1159580", "about": "(chemical genetic matrix, 2015)", "test": "chemical genetic growth profiling, strain panel (AID 1159580);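 also: tested at 20 µM; growth read once vehicle control cultures reached saturation at 30 °C; 1 = growth at the plate median or of vehicle wells; lower values mean less growth of the strain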", "conditions": "S. cerevisiae deletion strains, growth OD", "note": "Among all 5,500 compounds or so, about 2,000 (36%) were called active. Not shown: some 18% with an inconclusive outcome. Some of the results follow. A number with no mark means an inactive call. Rule as the data show it: active = normalized growth mostly below about 0.91 (no sharp cut-off); inconclusive = no clear call, values can overlap the other calls; inactive = mostly above about 0.92."}
{"molecule": "CCCCCCCCCCCCCCCC(=O)OC(CC(=O)O)C[N+](C)(C)C", "note": "(stereo unspecified)", "values": [{"measurement": "normalized growth", "setting": "locus YAL040C, strain CLN3, hits give low values", "result": 1.07}, {"measurement": "normalized growth", "setting": "locus YCL061C, strain MRC1 (second series), hits give low values", "result": "0.492 (active)"}, {"measurement": "normalized growth", "setting": "locus YDR150W, strain NUM1, hits give low values", "result": "0.56 (active)"}, {"measurement": "normalized growth", "setting": "locus YDR363W, strain ESC2, hits give low values", "result": "0.784 (active)"}, {"measurement": "normalized growth", "setting": "locus YER002W, strain NOP16, hits give low values", "result": "0.424 (active)"}, {"measurement": "normalized growth", "setting": "locus YGR229C, strain SMI1, hits give low values", "result": "0.0686 (active)"}, {"measurement": "normalized growth", "setting": "locus YJR075W, strain HOC1, hits give low values", "result": "0.724 (active)"}, {"measurement": "normalized growth", "setting": "locus YMR263W, strain SAP30, hits give low values", "result": "0.584 (active)"}, {"measurement": "normalized growth", "setting": "locus YNL153C, strain GIM3, hits give low values", "result": "0.0876 (active)"}, {"measurement": "normalized growth", "setting": "locus YNL175C, strain NOP13, hits give low values", "result": "0.0754 (active)"}, {"measurement": "normalized growth", "setting": "locus YNL197C, strain WHI3, hits give low values", "result": "0.0681 (active)"}, {"measurement": "normalized growth", "setting": "locus YNL224C, strain SQS1, hits give low values", "result": "0.0761 (active)"}, {"measurement": "normalized growth", "setting": "locus YNL322C, strain KRE1, hits give low values", "result": "0.354 (active)"}, {"measurement": "normalized growth", "setting": "locus YOR083W, strain WHI5 (second series), hits give low values", "result": "0.0749 (active)"}, {"measurement": "normalized growth", "setting": "locus YPL055C, strain LGE1, hits give low values", "result": "0.383 (active)"}, {"measurement": "normalized growth", "setting": "locus YPL241C, strain CIN2, hits give low values", "result": 0.976}]}
